# Compound activity deposited in PubChem by Buhrlage Lab, Dana-Farber Cancer Institute and Novartis Institutes for BioMedical Research (Cambridge, Mass).
# Hits are enriched below; roughly 12% of the tested compounds scored in any of these assays.
# USP30 inh = human USP30 deubiquitinase inhibition; AID 1645860; actives 5.3% (n = 47,000); inhibition, % at 25 µM; purified USP30, Ub-rhodamine cleavage fluorescence; Q70CQ3
# Target sequence (Q70CQ3 whole entry, looked up): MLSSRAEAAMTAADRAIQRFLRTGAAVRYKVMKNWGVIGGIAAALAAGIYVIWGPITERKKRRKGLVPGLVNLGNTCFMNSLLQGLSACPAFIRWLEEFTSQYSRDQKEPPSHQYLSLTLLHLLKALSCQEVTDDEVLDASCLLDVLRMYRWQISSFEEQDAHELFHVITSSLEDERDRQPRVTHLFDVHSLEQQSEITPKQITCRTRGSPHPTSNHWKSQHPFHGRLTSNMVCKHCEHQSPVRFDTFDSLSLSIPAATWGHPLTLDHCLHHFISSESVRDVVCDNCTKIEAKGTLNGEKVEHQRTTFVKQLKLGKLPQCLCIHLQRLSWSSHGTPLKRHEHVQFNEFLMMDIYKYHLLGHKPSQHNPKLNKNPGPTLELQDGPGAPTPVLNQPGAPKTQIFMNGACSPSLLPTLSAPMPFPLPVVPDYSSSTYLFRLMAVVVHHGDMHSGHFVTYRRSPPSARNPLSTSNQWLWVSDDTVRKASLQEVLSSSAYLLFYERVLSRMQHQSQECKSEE
# USP28 block = blocks human USP28 ubiquitin-rhodamine cleavage; actives 3% (n = 47,000); AID 1645857; Q96RU2; purified USP28, Ub-rhodamine cleavage fluorescence, 30 min; inhibition, % at 25 µM
# USP17 block = blocks human USP17 ubiquitin-rhodamine cleavage; A8MUK1; actives 6.5% (n = 47,000); inhibition, % at 50 µM; purified USP17, Ub-rhodamine cleavage fluorescence, 3 h; AID 1645855
# OTUD3 block = human OTUD3 deubiquitinase inhibition | purified OTUD3, Ub-rhodamine fluorescence, 2 h | actives 0.7% (n = 47,000) | AID 1645858 | inhibition, % at 25 µM
# An asterisk follows results filed as active; · = no result given. No stated cut-off is given here; in the data, active means inhibition above about 30%; inactive means the rest.
SMILES,USP30 inh,USP28 block,USP17 block,OTUD3 block
COc1ccc(NC(=O)CSc2nnc3n(-c4ccccc4)c(=O)c4c5c(sc4n23)CN(C)CC5)cc1,-5,17,-4,-2
COc1ccc(CNc2ncnc3c2[nH]c2ccc(OC)cc23)cc1,-14,-8,26,-13
COC(=O)N1CCn2c(c(C(=O)NCc3nccs3)c3cccnc32)C1,-62,-7,-17,-3
COc1ccc(CCNC(=O)CN2C(=O)c3ccccc3C2c2c(C)[nH]c3ccccc23)cc1OC (centres undefined),-37,0,-12,-4
Cn1c(=O)c2c(ncn2CC(=O)OCC(=O)Nc2cccc(Cl)c2)n(C)c1=O,5,11,5,4
CCc1ccc(OCc2nnc(SCC(=O)Nc3ccccc3OC)n2Cc2ccccc2)cc1,49*,23,52*,15
COc1ccc(-c2nc(CNC(=O)Cc3ccc(Cl)cc3)cs2)cc1,8,19,36*,10
O=C(CSc1nnc(-c2ccc3c(c2)OCCO3)o1)N1CCCc2ccccc21,27,14,-31,7
CC(CCc1ccccc1)NC(=O)CSc1ncnc2nc[nH]c12 (centres undefined),·,·,0,2
COc1ccccc1S(=O)(=O)N1CCc2nc3ccccc3n2CC1,4,-7,-6,0
O=C(c1cc(C2CC2)[nH]n1)N1CCC(C2Nc3ccccc3S(=O)(=O)N2)CC1 (centres undefined),22,11,8,11
O=C(CSc1ncn(-c2ccccc2)n1)Nc1ccc(Cc2ccncc2)cc1,39*,46*,41*,15
COc1ccccc1-c1nc(-c2nnn(Cc3ccc(C)cc3)c2C)no1,30*,72*,4,0
COc1cccc2[nH]c(C(=O)NCC(=O)Nc3ccc4c(c3)OCO4)cc12,-4,4,40*,-1
O=C(OCc1cccc(Cl)c1)c1ccc2ccccc2n1,21,91*,25,17
O=c1c2cnc(N3CCCC3)nc2ccn1-c1cccc([N+](=O)[O-])c1,0,13,-6,-5
CN1CCCC12CCCN(C(=O)c1ccc(Cl)cc1)C2 (centres undefined),-3,-11,-4,-8
CCC1OC(O)(C(C)C(O)C(C)C2OC(=O)/C(C)=C/C(C)=CC(C)C(O)C(C)C/C(C)=C/C=C/C2OC)CC(OC(=O)/C=C/C(=O)NC2=C(O)CCC2=O)C1C (centres undefined),12,34*,74*,32*
O=[N+]([O-])c1ccc(-c2nc3ccccn3c2Br)cc1,44*,7,39*,12
CC(C)=CCc1c2c(c3occ(-c4ccc(O)c(O)c4)c(=O)c3c1O)C=CC(C)(C)O2,79*,69*,86*,81*
O=S(=O)(Nc1cccc(-c2nnc(Cc3ccc4c(c3)OCO4)o2)c1)c1ccccc1,27,32*,11,9
CN(C(=O)c1cccnn1)[C@H]1CC[C@@]2(C)C[C@H](c3ccccc3)C[C@](C)(O2)[C@@H]1O,4,7,7,5
CC1=C(C(=O)Nc2ccc(C)cc2)C(c2ccncc2)n2c(nc3ccccc32)N1 (centres undefined),1,1,-7,-19
CCCNC(=O)c1oc2ccc3c(c2c1C)C(=O)CC1(CCCC1)O3,39*,15,20,5
Cc1ccc(C)c(CN2C(=O)COc3ccc(C(=O)c4ccccc4C(=O)O)cc32)c1,36*,22,9,15
SMILES,USP30 inh,USP28 block,USP17 block,OTUD3 block
Cc1nn(-c2ccccc2)c2c1N=C1C(Cl)=CC(Cl)=CN1C21C(=O)Nc2ccccc21 (centres undefined),15,50*,82*,12
CCOC(=O)c1cc(OCC(=O)Nc2ccccc2)c2cc(Cl)ccc2n1,-5,-6,40*,-2
COc1ccccc1NC1=NS(=O)(=O)C(c2ccc(F)cc2)=C1C,-7,0,23,-10
CC(C)N1CCC2(CC1)Nc1ccccc1C(=O)N2Cc1ccccc1,0,0,1,4
Cc1noc(NC(=O)Nc2ccccc2)c1Cl,7,0,2,-4
Cn1c(=O)c(C(CO)CCO)nc2c(OCc3ccccc3)nc(N)nc21 (centres undefined),-6,-5,6,4
Cc1ccc(CCNC(=O)c2nn(C34CC5CC(CC(C5)C3)C4)cc2[N+](=O)[O-])cc1,47*,23,9,27
O=C(Cn1c(=O)n(C2CC2)c(=O)c2nscc21)Nc1ccccc1F,1,-9,0,1
O=C(Nc1ccccc1F)c1ccc(C(=O)c2ccccc2)cc1,13,13,35*,1
COc1ccc(Cc2nc(-c3ccc4nncn4c3)no2)c(Cl)c1,5,41*,0,1
O=C(CSc1nnc(-c2ccncc2)o1)N1CCCc2ccccc21,32*,6,1,5
Cc1ccnc(C2CCN(C(=O)CCn3nnc4ccccc43)C2)n1 (centres undefined),4,3,9,11
CCC(C(=O)N1CCc2cc(OC)c(OC)cc2C1COc1ccccc1OC)c1ccccc1 (centres undefined),15,4,31*,12
COCCN1[C@H]2CCN(C(=O)c3cnc(C)cn3)CC[C@@H]2Oc2ccccc2S1(=O)=O,-4,-3,-6,-4
COc1ccc(-c2nc(-c3nnn(Cc4cccc(F)c4)c3C)no2)c(OC)c1,32*,42*,-5,3
Cc1cc(NC(=O)CSc2nnc(COc3ccc(Cl)cc3)o2)no1,-15,-3,3,-8
Cc1cnnn1-c1ccc(C(=O)Nc2ccccc2F)cc1,34*,12,15,10
CCOC(=O)c1ccc(NC(=O)Cn2c(=O)n(CC(=O)NCc3ccco3)c(=O)c3ccccc32)cc1,59*,28,41*,17
O=C1c2ccccc2S(=O)(=O)N1Cc1ccc2nonc2c1,15,37*,9,16
CCN(CCCNC(=O)CCc1nnc2n(Cc3ccc(C)cc3)c(=O)c3ccccc3n12)c1cccc(C)c1,24,14,6,13
Cc1ccc2nc3c(cc(C(=O)Nc4cccc(C(F)(F)F)c4)n3Cc3ccccc3)c(=O)n2c1,-70,-9,1,0
COc1ccc(CNC(=O)c2cccc(-c3cnc(N4CCCC4)nc3)c2)cc1,49*,0,45*,-1
COc1ccc(CC(=O)N2CCCC(c3nc(C)ncc3-c3cc(C)no3)C2)cc1 (centres undefined),-5,-9,-2,0
COc1ccc(Cn2ccc3nc(N4CCOCC4)c(C#N)cc3c2=O)cc1,54*,31*,68*,-6
O=C(O)CCn1cnc2c(-c3ccccc3)noc2c1=O,-12,-5,-1,-1
COc1ccc(-n2c(SCC(=O)c3ccc(F)cc3)nnc2-c2cccnc2)cc1,22,7,71*,7
